From ChEMBL document CHEMBL2218924, “A broad activity screen in support of a chemogenomic map for kinase signalling research and drug discovery” (Biochem J, 2013)

Legend:
[1] = target: MAP kinase-activated protein kinase 2 (Homo sapiens) (UniProt P49137); conditions: at 10 µM
[2] = target: MAP kinase-activated protein kinase 3 (Homo sapiens) (UniProt Q16644); conditions: at 10 µM
[3] = target: Serine/threonine-protein kinase MARK1 (Homo sapiens) (UniProt Q9P0L2); conditions: at 1 µM
[4] = target: Serine/threonine-protein kinase MARK1 (Homo sapiens) (UniProt Q9P0L2); conditions: at 10 µM
[5] = target: Dual specificity mitogen-activated protein kinase kinase 1 (Homo sapiens) (UniProt Q02750); conditions: at 1 µM
[6] = target: Dual specificity mitogen-activated protein kinase kinase 1 (Homo sapiens) (UniProt Q02750); conditions: at 10 µM
[7] = target: Maternal embryonic leucine zipper kinase (Homo sapiens) (UniProt Q14680); conditions: at 1 µM
[8] = target: Maternal embryonic leucine zipper kinase (Homo sapiens) (UniProt Q14680); conditions: at 10 µM
[9] = target: Misshapen-like kinase 1 (Homo sapiens) (UniProt Q8N4C8); conditions: at 1 µM
[10] = target: Misshapen-like kinase 1 (Homo sapiens) (UniProt Q8N4C8); conditions: at 10 µM

Sequence of Misshapen-like kinase 1 (Homo sapiens) (Q8N4C8 whole entry, looked up): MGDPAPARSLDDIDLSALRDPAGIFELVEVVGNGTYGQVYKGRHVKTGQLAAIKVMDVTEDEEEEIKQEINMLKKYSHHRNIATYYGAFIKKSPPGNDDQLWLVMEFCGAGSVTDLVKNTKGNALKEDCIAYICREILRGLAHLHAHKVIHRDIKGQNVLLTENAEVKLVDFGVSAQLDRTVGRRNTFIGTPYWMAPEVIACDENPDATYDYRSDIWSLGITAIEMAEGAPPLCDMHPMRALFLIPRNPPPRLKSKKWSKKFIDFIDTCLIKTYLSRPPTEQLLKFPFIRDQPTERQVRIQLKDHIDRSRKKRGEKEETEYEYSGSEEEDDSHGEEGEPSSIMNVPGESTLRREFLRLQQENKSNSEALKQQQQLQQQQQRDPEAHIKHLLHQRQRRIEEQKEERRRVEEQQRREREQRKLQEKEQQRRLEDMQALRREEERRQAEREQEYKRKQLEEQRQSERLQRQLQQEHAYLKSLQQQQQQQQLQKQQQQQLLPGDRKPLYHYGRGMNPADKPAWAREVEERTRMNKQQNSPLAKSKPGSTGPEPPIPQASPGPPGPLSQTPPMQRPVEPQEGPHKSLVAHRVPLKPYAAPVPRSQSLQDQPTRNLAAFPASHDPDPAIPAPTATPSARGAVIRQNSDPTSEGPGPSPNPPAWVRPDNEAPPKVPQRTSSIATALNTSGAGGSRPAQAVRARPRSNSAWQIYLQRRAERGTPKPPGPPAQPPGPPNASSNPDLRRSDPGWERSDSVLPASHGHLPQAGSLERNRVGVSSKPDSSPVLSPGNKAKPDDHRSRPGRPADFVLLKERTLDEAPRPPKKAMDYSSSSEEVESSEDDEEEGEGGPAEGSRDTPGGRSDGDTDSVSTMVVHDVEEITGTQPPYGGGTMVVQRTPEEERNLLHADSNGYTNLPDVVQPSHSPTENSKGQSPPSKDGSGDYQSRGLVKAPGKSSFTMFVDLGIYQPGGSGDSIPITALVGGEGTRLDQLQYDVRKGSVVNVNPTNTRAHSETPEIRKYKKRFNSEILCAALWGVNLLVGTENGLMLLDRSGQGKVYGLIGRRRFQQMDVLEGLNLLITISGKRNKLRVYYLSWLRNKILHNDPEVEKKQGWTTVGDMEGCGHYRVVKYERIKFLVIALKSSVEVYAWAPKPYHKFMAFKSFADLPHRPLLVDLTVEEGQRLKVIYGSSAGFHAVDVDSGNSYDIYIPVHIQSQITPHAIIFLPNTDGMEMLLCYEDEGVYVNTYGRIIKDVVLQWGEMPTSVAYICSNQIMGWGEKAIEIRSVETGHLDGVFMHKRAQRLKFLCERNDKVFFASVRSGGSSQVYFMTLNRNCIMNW
Sequence of MAP kinase-activated protein kinase 3 (Homo sapiens) (Q16644 whole entry, looked up): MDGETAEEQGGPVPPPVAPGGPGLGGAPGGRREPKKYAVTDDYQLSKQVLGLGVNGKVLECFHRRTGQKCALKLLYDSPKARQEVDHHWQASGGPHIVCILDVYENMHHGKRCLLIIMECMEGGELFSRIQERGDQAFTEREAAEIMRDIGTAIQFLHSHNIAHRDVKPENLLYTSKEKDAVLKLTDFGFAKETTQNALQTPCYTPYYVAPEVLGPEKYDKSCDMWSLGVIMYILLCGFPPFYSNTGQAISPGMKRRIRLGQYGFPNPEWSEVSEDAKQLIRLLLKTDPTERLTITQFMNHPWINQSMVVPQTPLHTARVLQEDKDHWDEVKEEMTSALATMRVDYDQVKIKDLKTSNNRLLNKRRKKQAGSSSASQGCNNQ
Sequence of Serine/threonine-protein kinase MARK1 (Homo sapiens) (Q9P0L2 whole entry, looked up): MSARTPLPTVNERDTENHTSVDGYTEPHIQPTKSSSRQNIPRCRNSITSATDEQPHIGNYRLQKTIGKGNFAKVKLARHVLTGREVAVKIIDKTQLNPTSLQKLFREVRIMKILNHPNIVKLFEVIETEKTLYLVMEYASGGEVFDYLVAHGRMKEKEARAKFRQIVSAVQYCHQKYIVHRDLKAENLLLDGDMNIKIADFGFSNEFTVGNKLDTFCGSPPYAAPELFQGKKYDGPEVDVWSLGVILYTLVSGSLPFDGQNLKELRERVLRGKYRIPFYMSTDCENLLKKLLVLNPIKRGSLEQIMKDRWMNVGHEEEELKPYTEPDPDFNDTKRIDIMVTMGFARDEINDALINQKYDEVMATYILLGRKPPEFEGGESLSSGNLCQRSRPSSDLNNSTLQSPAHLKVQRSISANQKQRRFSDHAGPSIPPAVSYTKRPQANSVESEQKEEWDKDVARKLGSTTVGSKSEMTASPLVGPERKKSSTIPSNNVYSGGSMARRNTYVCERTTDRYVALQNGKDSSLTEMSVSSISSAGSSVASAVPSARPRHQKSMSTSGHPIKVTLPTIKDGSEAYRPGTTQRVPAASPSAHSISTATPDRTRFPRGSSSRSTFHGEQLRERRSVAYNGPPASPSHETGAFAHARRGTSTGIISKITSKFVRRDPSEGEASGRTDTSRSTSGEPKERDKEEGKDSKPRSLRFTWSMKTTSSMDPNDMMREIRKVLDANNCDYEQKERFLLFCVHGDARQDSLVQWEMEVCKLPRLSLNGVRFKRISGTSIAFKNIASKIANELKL
Sequence of Dual specificity mitogen-activated protein kinase kinase 1 (Homo sapiens) (Q02750 whole entry): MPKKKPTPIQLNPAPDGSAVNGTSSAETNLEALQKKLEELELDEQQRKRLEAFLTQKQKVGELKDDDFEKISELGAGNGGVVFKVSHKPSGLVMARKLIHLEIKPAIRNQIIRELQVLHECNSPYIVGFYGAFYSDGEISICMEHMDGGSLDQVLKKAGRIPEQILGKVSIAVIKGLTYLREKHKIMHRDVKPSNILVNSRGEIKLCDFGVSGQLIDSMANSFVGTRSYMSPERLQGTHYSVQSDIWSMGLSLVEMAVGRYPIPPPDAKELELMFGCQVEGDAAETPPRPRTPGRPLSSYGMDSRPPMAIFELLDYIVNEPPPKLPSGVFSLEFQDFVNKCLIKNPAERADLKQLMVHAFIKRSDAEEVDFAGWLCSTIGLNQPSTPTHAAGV
Sequence of Maternal embryonic leucine zipper kinase (Homo sapiens) (Q14680 whole entry, looked up): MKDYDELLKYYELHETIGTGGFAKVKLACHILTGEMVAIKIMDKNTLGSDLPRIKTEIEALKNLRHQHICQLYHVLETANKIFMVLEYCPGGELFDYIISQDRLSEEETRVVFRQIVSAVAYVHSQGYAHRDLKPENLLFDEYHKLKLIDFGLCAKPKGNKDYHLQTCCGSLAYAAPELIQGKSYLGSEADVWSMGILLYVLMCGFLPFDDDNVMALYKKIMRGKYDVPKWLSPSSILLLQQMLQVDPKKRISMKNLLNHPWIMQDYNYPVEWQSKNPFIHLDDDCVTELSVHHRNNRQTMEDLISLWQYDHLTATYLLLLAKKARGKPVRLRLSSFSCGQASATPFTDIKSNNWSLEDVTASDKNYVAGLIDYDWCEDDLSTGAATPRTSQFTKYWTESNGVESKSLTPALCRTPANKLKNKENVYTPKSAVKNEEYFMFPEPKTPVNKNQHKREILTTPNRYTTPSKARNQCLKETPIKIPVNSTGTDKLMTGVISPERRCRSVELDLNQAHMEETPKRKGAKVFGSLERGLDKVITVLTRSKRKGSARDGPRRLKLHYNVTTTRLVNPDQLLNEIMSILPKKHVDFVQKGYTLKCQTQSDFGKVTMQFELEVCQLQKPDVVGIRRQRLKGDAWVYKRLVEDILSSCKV
Sequence of MAP kinase-activated protein kinase 2 (Homo sapiens) (P49137 whole entry, looked up): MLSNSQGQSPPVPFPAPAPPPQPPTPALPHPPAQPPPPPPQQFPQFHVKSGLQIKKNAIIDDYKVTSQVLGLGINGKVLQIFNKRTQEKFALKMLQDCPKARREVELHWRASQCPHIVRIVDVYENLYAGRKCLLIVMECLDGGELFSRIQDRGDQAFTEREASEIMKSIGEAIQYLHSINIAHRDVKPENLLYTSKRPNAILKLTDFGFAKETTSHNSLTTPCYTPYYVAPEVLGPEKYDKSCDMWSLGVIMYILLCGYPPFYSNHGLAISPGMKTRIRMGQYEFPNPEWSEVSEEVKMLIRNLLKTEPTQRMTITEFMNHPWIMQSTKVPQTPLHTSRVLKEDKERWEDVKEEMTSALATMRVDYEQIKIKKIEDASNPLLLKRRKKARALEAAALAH

Structure (SMILES)	residual activity [1]	residual activity [2]	residual activity [3]	residual activity [4]	residual activity [5]	residual activity [6]	residual activity [7]	residual activity [8]	residual activity [9]	residual activity [10]
CCOc1cc2ncnc(Nc3cccc(Br)c3)c2cc1OCC	72%	82%	82%	69%	117%	50%	91%	62%	88%	50%
Oc1ccc(Nc2nc(-c3ccc(Cl)cc3)cs2)cc1	71%	116%	104%	93%	106%	112%	114%	100%	104%	83%
COc1ccc(S(=O)(=O)N(CCO)c2ccccc2CN(C)C/C=C/c2ccc(Cl)cc2)cc1	73%	84%	83%	77%	97%	79%	90%	63%	98%	97%
O=C1NC(=O)c2c1c1c3ccccc3[nH]c1c1[nH]c3cc(Br)ccc3c21	93%	89%	67%	34%	75%	98%	87%	82%	109%	90%
Cc1nc(-c2ccccc2)c(-c2ccncc2)o1	110%	101%	97%	89%	105%	106%	104%	89%	118%	88%
Cn1cc(/C=C2\C(=O)Nc3ccc(S(N)(=O)=O)cc32)c2ccccc21	71%	88%	23%	7%	42%	19%	42%	51%	56%	61%
Oc1c2ccccc2c2c3c(cccc13)N=N2	69%	103%	38%	6%	75%	50%	13%	0%	86%	50%
CO[C@H]1[C@@H](OC)C[C@H](C)[C@@H](OC)C2=CC(=O)C=C(NC(=O)/C(C)=C/C=C/[C@H](OC)[C@@H](OC(N)=O)/C(C)=C/[C@@H]1C)C2=O	85%	81%	92%	82%	102%	95%	60%	63%	95%	92%
c1ccc2c(-c3ccncc3)c[nH]c2c1	94%	101%	81%	77%	87%	75%	91%	76%	85%	43%
Nc1nc(Nc2ccc(S(N)(=O)=O)cc2)nn1C(=S)Nc1c(F)cccc1F	9%	41%	-1%	0%	16%	6%	17%	24%	18%	2%
CO[C@@H]1[C@H](N(C)C(=O)c2ccccc2)C[C@H]2O[C@]1(C)n1c3ccccc3c3c4c(c5c6ccccc6n2c5c31)C(=O)NC4	47%	37%	1%	0%	74%	56%	5%	2%	52%	18%
O=c1c2ccccc2[nH]c(=S)n1CCN1CCC(=C(c2ccc(F)cc2)c2ccc(F)cc2)CC1	89%	86%	100%	87%	98%	92%	86%	86%	88%	65%
COc1cccc(-c2cc(=O)c3ccccc3o2)c1N	78%	97%	87%	85%	103%	111%	109%	113%	98%	96%
NC(=O)c1ccc2[nH]c(-c3ccc(Oc4ccc(Cl)cc4)cc3)nc2c1	126%	127%	85%	70%	91%	111%	91%	83%	91%	66%
CC(=O)O/N=C1\C(=C2\C(=O)Nc3cc(Br)ccc32)Nc2ccccc21	93%	90%	77%	39%	98%	113%	69%	52%	103%	86%
COc1cc2ncnc(Nc3ccc(Oc4ccccc4)cc3)c2cc1OC	108%	127%	83%	81%	89%	38%	76%	129%	99%	89%
COc1ccc(CNc2nc(N(CCO)CCO)nc3c2ncn3C(C)C)cc1	81%	98%	85%	72%	103%	120%	77%	38%	103%	92%
